Bioassay records from PubChem.
Anthrax LF prot: inhibitors of Bacillus anthracis lethal factor protease; multiplex microsphere protease cleavage assay, LF; actives 0.12% (n = 360,000); AID 588501; P15917; inhibition, % at 10 µM; further: plate controls were buffer without enzyme for full effect and enzyme alone for no effect
Target sequence (P15917 whole entry, looked up): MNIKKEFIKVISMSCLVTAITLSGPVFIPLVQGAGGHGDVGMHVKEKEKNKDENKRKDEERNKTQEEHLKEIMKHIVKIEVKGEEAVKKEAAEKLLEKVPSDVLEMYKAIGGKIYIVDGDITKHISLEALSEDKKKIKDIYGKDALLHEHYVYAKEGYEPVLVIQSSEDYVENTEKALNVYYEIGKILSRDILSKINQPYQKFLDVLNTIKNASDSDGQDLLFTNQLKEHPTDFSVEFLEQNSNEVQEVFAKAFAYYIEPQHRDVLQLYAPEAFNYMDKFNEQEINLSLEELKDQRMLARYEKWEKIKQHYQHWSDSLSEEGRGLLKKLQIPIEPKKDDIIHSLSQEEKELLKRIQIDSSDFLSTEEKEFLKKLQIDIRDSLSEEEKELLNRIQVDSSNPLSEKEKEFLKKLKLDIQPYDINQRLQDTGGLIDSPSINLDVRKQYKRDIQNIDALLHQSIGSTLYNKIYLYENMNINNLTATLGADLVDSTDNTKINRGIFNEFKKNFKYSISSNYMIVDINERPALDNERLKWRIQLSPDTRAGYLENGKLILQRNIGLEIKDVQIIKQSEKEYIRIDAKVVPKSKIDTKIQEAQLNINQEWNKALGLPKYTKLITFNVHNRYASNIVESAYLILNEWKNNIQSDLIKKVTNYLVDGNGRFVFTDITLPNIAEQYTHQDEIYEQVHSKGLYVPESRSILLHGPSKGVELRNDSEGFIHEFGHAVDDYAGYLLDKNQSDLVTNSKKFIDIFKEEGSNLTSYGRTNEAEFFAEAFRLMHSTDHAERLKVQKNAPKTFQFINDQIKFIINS
BoNT F protease: blocks Botulinum neurotoxin F light chain protease; actives 0.22% (n = 360,000); Multiplex microsphere protease cleavage assay, flow cytometry; inhibition, % at 10 µM; in the data active means inhibition above about 35%, passing the limit was not always enough; inconclusive means no clear call, values can overlap the other calls; further: plate controls were buffer without enzyme for full effect and enzyme alone for no effect
PriA SSB inh: blocks PriA binding to SSB C-terminal tail. AlphaScreen SSBct-PriA binding, biotinylated peptide. actives 0.6% (n = 430,000). inhibition, % at 33 µM; in the data active means inhibition mostly above about 37%, no sharp cut-off; inactive means mostly below about 20%;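 further: plate controls were negative control peptide for no effect and reference peptide for full effect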
Bead autofluor: counter-screen for toxin protease inhibitors: compound fluorescence | compound autofluorescence counterscreen, microsphere flow cytometry; stronger effect = higher value | actives 3.1% (n = 360,000) | fluorescence intensity (test concentration not listed); in the data active means fluorescence intensity above about 16000; inconclusive means no clear call, values can overlap the other calls
BoNT A protease: inhibitors of Botulinum neurotoxin A light chain protease. multiplex microsphere protease substrate cleavage, flow cytometry. inhibition, % at 10 µM. actives 0.17% (n = 360,000). AID 588499; further: plate controls were buffer without enzyme for full effect and enzyme alone for no effect
The depositor's hits bear a star; i = inactive; ? = inconclusive; nt = no result shown. Hits are enriched below; roughly 3.1% of the tested compounds scored in any of these assays. Unless noted, no stated cut-off is given here; in the data, active means inhibition above about 30%; inconclusive means no clear call, values can overlap the other calls; inactive means below that.

SMILES | Anthrax LF prot | BoNT F protease | PriA SSB inh | Bead autofluor | BoNT A protease
CCCOc1ccc(C2C([N+](=O)[O-])=C(C)N(C)C(=O)N2C)cc1OC (stereo not given) | nt | nt | -1.0 | nt | nt
Cc1ccc(C(C)NC(=O)c2ccco2)cc1C (stereo not given) | -0.8 | -5.6 | -3.6 | 21456* | -2.2
CC(=O)Nc1ccc(S(=O)(=O)NCC(=O)O)cc1 | nt | nt | -16.0 | nt | nt
Oc1cc(Cl)cc2cccnc12 | nt | nt | 84.2* | nt | nt
COC1CCN(c2ccc(C(=O)NC(c3ccccc3)c3ccccc3)cc2)C1 (stereo not given) | nt | nt | -29.0 | nt | nt
O=C(Cn1c(=O)oc2ccccc21)N(CCc1cccs1)C1CCOCC1 | nt | nt | -8.0 | nt | nt
CC(CN1CCN(C)CC1)OC(=O)c1ccc(Cl)cc1Cl (stereo not given) | -4.2 | -1.3 | -14.7 | 16186* | ?
COC(=O)c1ccc(Sc2ccc(C)cc2)c(N)c1 | -0.6 | -4.9 | -58.2 | 24100* | -2.5
O=[N+]([O-])c1ccc(/C=C/S(=O)(=O)N2C=Cc3ccccc3C2c2c[nH]c3ccccc23)cc1 (stereo not given) | nt | nt | 3.0 | nt | nt
NS(=O)(=O)c1ccc(NC(=O)CSc2nnc3sc4ccccc4n23)cc1 | nt | nt | -2.0 | nt | nt
CNC(=S)N/N=C1\C(=O)c2cccc3cccc1c23 | 6.5 | -413.9 | nt | 17615* | -20.5
COc1ccc(/C=C/C(=O)NCc2cnn(C)c2C)cc1COc1ccc(Br)cc1 | -2.1 | -4.3 | 13.4 | 23817* | -2.4
C=CCn1c(SCC(=O)OCC)nc2cc(C(=O)NCc3ccco3)ccc2c1=O | -2.4 | -0.1 | -10.7 | 23049* | 1.0
COC(=O)C(O)(CC(=O)Nc1ccc(C)c(F)c1)C(F)(F)F (stereo not given) | 2.4 | 15.0 | -7.0 | 16452* | ?
CCSc1cccc(C(=O)Nc2ccc(OC)cc2[N+](=O)[O-])c1 | nt | nt | 51.0* | nt | nt
COc1cccc(-c2ccc(=O)n(CC(=O)Nc3cc4c(cc3NC(C)=O)OCCO4)n2)c1 | 1.2 | -0.9 | -17.5 | 21027* | ?
c1nc(Sc2ccc3c(c2)OCCO3)c2c3c(sc2n1)CCCC3 | nt | nt | -1.0 | nt | nt
CCCOC(=O)c1ccc(NC(=O)c2ccoc2C)cc1 | 1.6 | 0.7 | -5.4 | 3398 | -0.9
COc1ccc(CCC(=O)N2CCN(c3ccc(-c4ccccc4C)nn3)CC2)cc1 | nt | nt | -5.0 | nt | nt
COc1ccccc1C=NNc1cn[nH]c(=O)c1Cl | nt | nt | 3.0 | nt | nt
O=C(O)c1ncc(-c2ccccc2)cn1 | -4.8 | -8.6 | 10.5 | 17752* | -4.5
CC(=O)NCCn1c(SCc2ccc(C)cc2C)nc2ccccc2c1=O | -1.8 | -1.3 | -1.5 | 23483* | -1.7
Cc1ccsc1C(O)CNC(=O)c1cncc(Br)c1 (stereo not given) | nt | nt | -9.0 | nt | nt
CC(C)(C)C(=O)COC(=O)CCc1nc2ccccc2[nH]c1=O | 2.4 | -7.8 | -2.5 | 3642 | -0.3
O=[N+]([O-])c1ccccc1S(=O)(=O)NCCOc1ccc(-c2cccs2)nn1 | nt | nt | 15.0 | nt | nt
SMILES | Anthrax LF prot | BoNT F protease | PriA SSB inh | Bead autofluor | BoNT A protease
COc1ccc(N(CC(=O)N2CCc3ccccc32)S(=O)(=O)c2c(C)nn(C)c2C)cc1 | -1.9 | -4.2 | -8.5 | 5998 | -0.4
Cc1ccc(N2CC(C(N)=O)CC2=O)cc1 (stereo not given) | 4.0 | 3.9 | -16.4 | 18778* | ?
CC1(C)CC(=O)C(C=NCCCn2ccnc2)=C(O)C1 | -1.4 | 2.0 | -9.1 | 21981* | 1.2
CN(C)C(=O)c1ccc(-c2n[nH]c(=O)c3ccccc23)cc1 | -1.6 | -1.0 | nt | 3345 | -0.3
Cc1cccc(C(=O)NNC(=O)c2ccccc2Br)c1 | 5.9 | 44.8* | -3.0 | 3428 | 1.0
O=C(NC1CCCCC1)N1CCCC(c2nc3ccccc3[nH]2)C1 (stereo not given) | -17.0 | 18.0 | -3.0 | 15663 | 14.3
CC(Cc1ccccc1)/[N+]([O-])=C\c1ccc(C(F)(F)F)cc1 (stereo not given) | 0.2 | -7.3 | 46.0* | 3990 | -0.5
O=[N+]([O-])c1ccc2ccc([N+](=O)[O-])cc2c1 | nt | nt | 28.0 | nt | nt
CCOC(=O)CSc1nnc(-c2ccc(NS(=O)(=O)c3ccc(C)cc3)cc2)o1 | -1.8 | -1.2 | -15.4 | 20276* | 0.0
COC(=O)[C@H](C)NC(=O)NC(C)CCc1ccccc1 (stereo not given in full) | 1.4 | 1.8 | -20.7 | 21607* | 1.8
Cc1ccc(CNC(=O)CCn2nc(-c3ccc(Cl)cc3)ccc2=O)cc1 | -2.5 | 0.2 | -7.9 | 18881* | 1.8
Cc1ccc(NC(=O)c2ccccc2C)c(C(=O)c2ccccc2)c1 | nt | nt | -1.0 | nt | nt
CC1SC(c2ccc(Cl)cc2)NC1=O (stereo not given) | 0.5 | -3.1 | -7.3 | 2389 | -0.1
Cc1ccc(N2CCn3c(SCC(=O)Nc4cc(C)on4)nnc32)cc1 | nt | nt | -3.0 | nt | nt
Cc1nn(C)cc1/C=N/O | -9.4 | 12.2 | nt | 16844* | 9.1
O=C(NCCC1CCCCN1S(=O)(=O)c1cccs1)c1ccc(Br)o1 (stereo not given) | nt | nt | -16.0 | nt | nt
CCC(=O)Nc1ccc(N2CCN(Cc3ccccc3F)CC2)cc1 | 9.1 | 14.1 | 4.7 | ? | 1.6
Cn1cc(Br)c(C(=O)NC2CCCCCC2)n1 | -0.4 | 2.9 | 4.7 | 5545 | 0.3
Cn1ccnc1SCC(=O)c1cccc(Br)c1 | 0.6 | -4.8 | 5.1 | 19955* | -0.1
CCCCCC(=O)NN=C(C)c1ccccn1 | nt | nt | 1.2 | nt | nt
CCCn1c(O)c(/C=C2\C=NN=C2c2ccccc2)sc1=S | 0.3 | -8.0 | nt | 25085* | -2.6
c1coc(-c2nc(-c3ccco3)c(-c3ccco3)nc2-c2ccco2)c1 | nt | nt | 43.5* | nt | nt
COc1ccccc1-c1ccc(SCC(=O)Nc2cccc(C(F)(F)F)c2)nn1 | nt | nt | 1.0 | nt | nt
CCCCNC(=O)CCCn1c(=S)[nH]c2cc3c(cc2c1=O)OCO3 | -3.0 | -2.6 | -1.3 | 20235* | ?
c1ccc(OCCSc2nnnn2-c2ccccc2)cc1 | -7.5 | 3.0 | -102.1 | 3295 | -0.2
SMILES | Anthrax LF prot | BoNT F protease | PriA SSB inh | Bead autofluor | BoNT A protease
O=C(NCC1CCN(C(=O)c2ccncc2)CC1)C(=O)Nc1ccccc1C(F)(F)F | nt | nt | -2.0 | nt | nt
CCCCCn1c(NS(=O)(=O)c2ccc(F)cc2)c(C(=O)OCC)c2nc3ccccc3nc21 | nt | nt | 54.8* | nt | nt
COc1ccccc1N=c1oc2c(OC)cccc2cc1C(=O)NCc1ccco1 | -3.2 | 0.6 | -6.3 | 20264* | 0.8
Cc1c(C(=O)O)oc2c1ccc1ccccc12 | -2.5 | ? | -12.8 | 3635 | 1.0
COc1cc(OC)c(C2C(C(=O)Nc3ccccc3)=C(C)Nc3ncnn32)cc1OC (stereo not given) | -0.4 | 1.4 | -8.0 | 16373* | 0.2
CCN(CC)S(=O)(=O)c1cc(C(=O)Oc2cccc(-c3cnc4ccccc4n3)c2)ccc1OC | -2.1 | -3.3 | -14.1 | 2256 | 0.1
CC(C)CCNC(=O)C1CC(=O)N(CCc2ccccc2)C1 (stereo not given) | 11.6 | -14.2 | -14.4 | 3663 | -0.1
